Reference: PubChem BioAssay (NCI)
This is part of a sample that, as a whole, favours compounds with a hit. Of some 83,000 tested, about 20% had one in any assay.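 Results are percent growth after 48 hours of single-concentration exposure. 100 means growth as in untreated cells, lower positive values show inhibition; negative values down to -100 show cell death.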 The source made the active and inactive calls. Rule for the calls: active = growth percent below 10; inactive = the rest.

Key:
Test in all cases: NCI-60 one-dose screen, 48 h (100 = growth as untreated, 0 = no growth, -100 = all killed)
Conditions in all cases: 10 µM unless noted
SR leukemia = tested on: SR leukemia
RPMI-8226 leukemia = tested on: RPMI-8226 leukemia
OVCAR-8 ovarian = tested on: OVCAR-8 ovarian
OVCAR-5 ovarian = tested on: OVCAR-5 ovarian
OVCAR-4 ovarian = tested on: OVCAR-4 ovarian
SK-OV-3 ovarian = tested on: SK-OV-3 ovarian
IGROV1 ovarian = tested on: IGROV1 ovarian
OVCAR-3 ovarian = tested on: OVCAR-3 ovarian
HS 578T breast = tested on: HS 578T breast
NCI/ADR-RES ovarian = tested on: NCI/ADR-RES ovarian
T-47D breast = tested on: T-47D breast
BT-549 breast = tested on: BT-549 breast
MDA-MB-435 melanoma = tested on: MDA-MB-435 melanoma
SW-620 colon = tested on: SW-620 colon
MCF7 breast = tested on: MCF7 breast
HCT-116 colon = tested on: HCT-116 colon
KM12 colon = tested on: KM12 colon
HCC-2998 colon = tested on: HCC-2998 colon

Measured: growth

C=C1C(=O)O[C@H]2[C@H]1CC/C(COC(=O)NCCc1ccc(OC)c(OC)c1)=C\CC[C@@]1(C)O[C@@H]21
inactive: SR leukemia 11.2% | RPMI-8226 leukemia 28.8% | OVCAR-8 ovarian 51% | OVCAR-5 ovarian 82.8% | OVCAR-4 ovarian 49.9% | SK-OV-3 ovarian 99.3% | IGROV1 ovarian 55.9% | OVCAR-3 ovarian 25.8% | HS 578T breast 91.1% | NCI/ADR-RES ovarian 103% | T-47D breast 33.2% | BT-549 breast 64.3% | MDA-MB-435 melanoma 58.3% | SW-620 colon 18.9% | MCF7 breast 34.8% | KM12 colon 84.4%
active: HCT-116 colon 5.66%

C#CCOc1ccc2ncnc(Nc3cccc(CNC(=O)CCl)c3)c2c1
active: IGROV1 ovarian -5.04% [8.25 µM]
inactive: SR leukemia 25.1% [8.25 µM] | RPMI-8226 leukemia 37.7% [8.25 µM] | OVCAR-8 ovarian 38.8% [8.25 µM] | OVCAR-5 ovarian 65.9% [8.25 µM] | OVCAR-4 ovarian 27.2% [8.25 µM] | SK-OV-3 ovarian 48.1% [8.25 µM] | OVCAR-3 ovarian 29.3% [8.25 µM] | HS 578T breast 37.8% [8.25 µM] | NCI/ADR-RES ovarian 90.3% [8.25 µM] | T-47D breast 29.6% [8.25 µM] | BT-549 breast 47.7% [8.25 µM] | MDA-MB-435 melanoma 49.6% [8.25 µM] | SW-620 colon 30.4% [8.25 µM] | MCF7 breast 30.4% [8.25 µM] | HCC-2998 colon 99% [8.25 µM] | KM12 colon 63.2% [8.25 µM]

COc1ccc2nc(NC(=O)CSc3nnc4n3S(=O)(=O)c3ccccc3N4c3ccccc3)sc2c1
inactive: SR leukemia 66.6% | RPMI-8226 leukemia 66.8% | OVCAR-8 ovarian 51.2% | OVCAR-5 ovarian 94.2% | OVCAR-4 ovarian 91.8% | SK-OV-3 ovarian 100% | IGROV1 ovarian 27.7% | OVCAR-3 ovarian 104% | HS 578T breast 89.6% | NCI/ADR-RES ovarian 93.5% | T-47D breast 93.7% | BT-549 breast 83.7% | MDA-MB-435 melanoma 97.8% | SW-620 colon 107% | MCF7 breast 82.3% | HCT-116 colon 87.9% | KM12 colon 97.4%

COc1ccc(NC2=C(Sc3nc(C)cc(C)n3)C(=O)N(Cc3ccccc3)C2=O)cc1Cl
inactive: SR leukemia 63.4% [30 µM] | RPMI-8226 leukemia 39.3% [30 µM] | OVCAR-8 ovarian 29.3% [30 µM] | OVCAR-5 ovarian 124% [30 µM] | OVCAR-4 ovarian 78.6% [30 µM] | SK-OV-3 ovarian 117% [30 µM] | IGROV1 ovarian 113% [30 µM] | OVCAR-3 ovarian 92% [30 µM] | NCI/ADR-RES ovarian 63.5% [30 µM] | T-47D breast 41.9% [30 µM] | BT-549 breast 65.4% [30 µM] | MDA-MB-435 melanoma 86.6% [30 µM] | SW-620 colon 88.7% [30 µM] | HCT-116 colon 76.9% [30 µM] | KM12 colon 99.2% [30 µM]
active: HS 578T breast -21.7% [30 µM]

COc1cc(/C=C/c2cc(/C=C/c3ccc(O)c(OC)c3)n(-c3c(C)cccc3C)c(=O)n2)ccc1O
active: SR leukemia 0.0669% | RPMI-8226 leukemia -27.4% | OVCAR-8 ovarian 0.393% | OVCAR-5 ovarian 9.05% | OVCAR-4 ovarian 3.15% | SK-OV-3 ovarian -37.7% | IGROV1 ovarian 9.72% | OVCAR-3 ovarian 5.84% | HS 578T breast -4.97% | T-47D breast -4.26% | BT-549 breast -18.1% | MDA-MB-435 melanoma 2.28% | MCF7 breast 1.69% | HCT-116 colon 8.26%
inactive: NCI/ADR-RES ovarian 12.6% | HCC-2998 colon 24.1% | KM12 colon 11.6%

CC(=O)c1cc(C(=O)c2ccc3c(c2)Sc2ccccc2N3)n2ccccc12
active: SR leukemia 9.43% | RPMI-8226 leukemia 5.63% | OVCAR-8 ovarian 6.54% | SK-OV-3 ovarian 9.84% | OVCAR-3 ovarian -16.8% | MDA-MB-435 melanoma -9.84% | HCT-116 colon 0.708% | KM12 colon 9.91%
inactive: OVCAR-5 ovarian 68.2% | OVCAR-4 ovarian 40.9% | IGROV1 ovarian 15% | HS 578T breast 24.9% | NCI/ADR-RES ovarian 22.1% | T-47D breast 43% | BT-549 breast 45.8%

O=C(CN(C(=O)Cn1c(=O)n2nnnc2c2ccccc21)c1ccccc1C(F)(F)F)Nc1ccc(C(F)(F)F)cc1
inactive: SR leukemia 111% | RPMI-8226 leukemia 103% | OVCAR-8 ovarian 100% | OVCAR-5 ovarian 106% | OVCAR-4 ovarian 97.1% | SK-OV-3 ovarian 103% | IGROV1 ovarian 88.1% | OVCAR-3 ovarian 110% | HS 578T breast 103% | NCI/ADR-RES ovarian 106% | T-47D breast 101% | MDA-MB-435 melanoma 105% | SW-620 colon 105% | MCF7 breast 96.1% | HCT-116 colon 95.5% | HCC-2998 colon 106% | KM12 colon 110%

CC(=O)Nc1ccc(-n2c(O)c(/C=N/NC(=O)Cc3ccccc3Nc3c(Cl)cccc3Cl)sc2=S)cc1
inactive: SR leukemia 72.9% | RPMI-8226 leukemia 106% | OVCAR-8 ovarian 91.7% | OVCAR-5 ovarian 114% | OVCAR-4 ovarian 105% | SK-OV-3 ovarian 111% | IGROV1 ovarian 96.7% | OVCAR-3 ovarian 116% | HS 578T breast 92.5% | NCI/ADR-RES ovarian 101% | T-47D breast 80.6% | BT-549 breast 104% | MDA-MB-435 melanoma 109% | SW-620 colon 96.5% | MCF7 breast 92.3% | KM12 colon 105%

CNC(=O)c1cc(Oc2ccc(NC(=O)Nc3ccc(Cl)c(SC)c3)c(F)c2)ccn1
inactive: SR leukemia 31.4% | RPMI-8226 leukemia 27.6% | OVCAR-8 ovarian 49.9% | OVCAR-5 ovarian 77.8% | OVCAR-4 ovarian 16.3% | SK-OV-3 ovarian 79.5% | IGROV1 ovarian 56.4% | OVCAR-3 ovarian 61.2% | HS 578T breast 56% | NCI/ADR-RES ovarian 47.8% | BT-549 breast 64.7% | MDA-MB-435 melanoma 32.6% | SW-620 colon 67.5% | HCT-116 colon 30.8% | HCC-2998 colon 51.3% | KM12 colon 29.3%
active: T-47D breast -3.32%

O=C1Nc2ccc(Br)cc2C12Oc1ccccc1C1CC(c3ccc(F)cc3)=NN12 (stereo not drawn)
inactive: SR leukemia 87.1% | RPMI-8226 leukemia 84% | OVCAR-8 ovarian 93.7% | OVCAR-5 ovarian 111% | OVCAR-4 ovarian 85.5% | SK-OV-3 ovarian 102% | IGROV1 ovarian 72.8% | OVCAR-3 ovarian 96.3% | HS 578T breast 89.1% | NCI/ADR-RES ovarian 97.3% | T-47D breast 85.9% | BT-549 breast 91.8% | MDA-MB-435 melanoma 99.8% | MCF7 breast 83.5% | HCT-116 colon 92.3% | HCC-2998 colon 97.8% | KM12 colon 86.3%

C=C1C(=O)O[C@H]2[C@H]1CC/C(COC(=O)c1cc3cc(OC)ccc3[nH]1)=C\CC[C@@]1(C)O[C@@H]21
active: SR leukemia -21.1% | RPMI-8226 leukemia -20.3% | OVCAR-8 ovarian -66.9% | OVCAR-5 ovarian -58.6% | OVCAR-4 ovarian -81.5% | IGROV1 ovarian -77.1% | OVCAR-3 ovarian -97.4% | HS 578T breast -3.89% | NCI/ADR-RES ovarian -0.39% | T-47D breast -60.6% | BT-549 breast -55.3% | MDA-MB-435 melanoma -91.9% | MCF7 breast -61.3% | HCT-116 colon -94.8% | HCC-2998 colon -74.2% | KM12 colon -67.9%
inactive: SK-OV-3 ovarian 50.6%

COc1cc(-c2nc3cc(Cl)c(Cl)cc3[nH]2)ccc1OCC(=O)N=Nc1c(O)[nH]c2ccccc12
active: SR leukemia -27.7% | RPMI-8226 leukemia -45.2% | OVCAR-8 ovarian -59% | OVCAR-5 ovarian -75% | OVCAR-4 ovarian -92.7% | SK-OV-3 ovarian -28.2% | IGROV1 ovarian -86.8% | OVCAR-3 ovarian -98.1% | HS 578T breast -47.9% | T-47D breast -63.4% | BT-549 breast -90.3% | MDA-MB-435 melanoma -94.9% | SW-620 colon -46.9% | HCT-116 colon -75.6% | HCC-2998 colon -91.1% | KM12 colon -81.5%
inactive: NCI/ADR-RES ovarian 85.3%

COc1ccc(-n2nc(C)c3c(Oc4ccc(NC(=O)Nc5c(Cl)cccc5Cl)cc4)ncnc32)cc1
inactive: SR leukemia 111% | RPMI-8226 leukemia 102% | OVCAR-8 ovarian 97.4% | OVCAR-5 ovarian 112% | OVCAR-4 ovarian 99.9% | SK-OV-3 ovarian 89% | IGROV1 ovarian 101% | OVCAR-3 ovarian 112% | HS 578T breast 92% | NCI/ADR-RES ovarian 102% | T-47D breast 87.4% | BT-549 breast 117% | MDA-MB-435 melanoma 100% | SW-620 colon 95.7% | HCT-116 colon 109% | HCC-2998 colon 100% | KM12 colon 100%

NC(=NC1C2CC3CC(C2)CC1C3)Nc1ccc(I)cc1 (stereo not drawn)
active: SR leukemia -10.1% | IGROV1 ovarian 4.42% | T-47D breast 2.31% | HCT-116 colon 8.08%
inactive: RPMI-8226 leukemia 20.6% | OVCAR-8 ovarian 70.1% | OVCAR-5 ovarian 38.9% | OVCAR-4 ovarian 20.2% | SK-OV-3 ovarian 77.6% | OVCAR-3 ovarian 53.9% | HS 578T breast 33% | NCI/ADR-RES ovarian 49.5% | BT-549 breast 53.7% | MDA-MB-435 melanoma 30.7% | SW-620 colon 20.9% | KM12 colon 45.9%

CCc1nnc(CNc2ccc(Cl)cc2)o1
inactive: SR leukemia 88.6% | RPMI-8226 leukemia 103% | OVCAR-8 ovarian 109% | OVCAR-5 ovarian 95.6% | OVCAR-4 ovarian 99.2% | SK-OV-3 ovarian 88.5% | IGROV1 ovarian 105% | OVCAR-3 ovarian 99.9% | HS 578T breast 102% | NCI/ADR-RES ovarian 97.8% | T-47D breast 93.9% | BT-549 breast 96.4% | MDA-MB-435 melanoma 101% | MCF7 breast 91.3% | HCT-116 colon 96.1% | HCC-2998 colon 97.6% | KM12 colon 101%

COc1cc2c(cc1O)CC[C@@H]1[C@@H]2CC[C@]2(C)[C@@H](NCCN(C)C)CC[C@@H]12
active: SR leukemia -67.2% | RPMI-8226 leukemia -59.9% | OVCAR-8 ovarian -79% | OVCAR-5 ovarian -84% | OVCAR-4 ovarian -63.3% | SK-OV-3 ovarian -90% | IGROV1 ovarian -74.8% | OVCAR-3 ovarian -88.3% | HS 578T breast -56.9% | NCI/ADR-RES ovarian -85.9% | T-47D breast -64.5% | BT-549 breast -84.3% | MDA-MB-435 melanoma -78.9% | MCF7 breast -75.8% | HCT-116 colon -90.6% | KM12 colon -82.4%

Cn1ccnc1C(=O)/C=C/c1ccc(CC(=O)Nc2ccccc2)cc1
active: SR leukemia -10.7% | RPMI-8226 leukemia -12.5% | OVCAR-8 ovarian -0.35% | OVCAR-3 ovarian -7.34% | SW-620 colon 2.2% | KM12 colon 3.7%
inactive: OVCAR-5 ovarian 29.6% | OVCAR-4 ovarian 31.4% | SK-OV-3 ovarian 27.3% | IGROV1 ovarian 12.7% | HS 578T breast 37.2% | NCI/ADR-RES ovarian 13.5% | T-47D breast 15.2% | BT-549 breast 22.4% | MDA-MB-435 melanoma 13.5% | HCT-116 colon 18.2% | HCC-2998 colon 29%
